Experimental data from PubChem BioAssay AID1159580 (chemical genetic matrix, 2015).
Several values for one entry are separate records, joined by “and”; a condition that tells them apart may be missing. Equal entries are not always repeated. The campaign covered roughly 5,500 compounds. About 2,000 (36%) were called active. About 18% were inconclusive and are not listed. Cut-off read from the data, not from the text of the source: active = normalized growth mostly below about 0.91 (no sharp cut-off); inconclusive = no clear call, values can overlap the other calls; inactive = mostly above about 0.92. Some of the results follow.

Test: chemical genetic growth profiling, strain panel (AID 1159580);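 note: tested at 20 µM; growth read once vehicle control cultures reached saturation at 30 °C; 1 = growth at the plate median or of vehicle wells; lower values mean less growth of the strain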
Conditions: S. cerevisiae deletion strains, growth OD
[1] = locus YAL013W, strain DEP1, active compounds read low
[2] = locus YBR229C, strain ROT2, active compounds read low
[3] = locus YDL101C, strain DUN1, active compounds read low
[4] = locus YDL134C, strain PPH21, active compounds read low
[5] = locus YDR150W, strain NUM1, active compounds read low
[6] = locus YEL061C, strain CIN8, active compounds read low
[7] = locus YHR030C, strain SLT2, active compounds read low
[8] = locus YJL187C, strain SWE1, active compounds read low
[9] = locus YJR043C, strain POL32, active compounds read low
[10] = locus YJR075W, strain HOC1, active compounds read low
[11] = locus YLR039C, strain RIC1, active compounds read low
[12] = locus YLR262C, strain YPT6, active compounds read low
[13] = locus YMR263W, strain SAP30, active compounds read low
[14] = locus YNL322C, strain KRE1, active compounds read low
[15] = locus YPL055C, strain LGE1, active compounds read low
[16] = locus YPL241C, strain CIN2, active compounds read low

Measured: normalized growth

Cc1cc(C2=CSC3=NCCN23)ccc1Cl
inactive: [1] 0.99 | [2] 1.01 | [3] 0.974 | [4] 0.989 | [5] 0.974 | [6] 1 | locus YGR078C, strain PAC10, active compounds read low 0.989 | [7] 0.872 | locus YHR087W, strain rtc3, active compounds read low 1.01 | [8] 1 | [9] 0.999 | [10] 0.982 | [11] 1.02 | locus YLR058C, strain SHM2 (second series), active compounds read low 0.996 | locus YLR085C, strain ARP6, active compounds read low 0.933 | [12] 1.03 | locus YML094W, strain GIM5, active compounds read low 0.99 | locus YMR219W, strain ESC1, active compounds read low 0.987 | [13] 0.998 | locus YNL153C, strain GIM3, active compounds read low 0.992 | locus YNL298W, strain CLA4 (second series), active compounds read low 0.946 | [14] 0.989 | locus YNR030W, strain Alg12, active compounds read low 0.994 | locus YOL006C, strain TOP1, active compounds read low 0.752 | [15] 1.02 | [16] 0.975 | locus YPR135W, strain CTF4, active compounds read low 0.709

Cc1cc(O)cc(=O)o1
inactive: [1] 0.999 | locus YAL021C, strain ccr4, active compounds read low 0.991 | locus YAL026C, strain drs2, active compounds read low 0.998 | locus YAL030W, strain snc1, active compounds read low 0.993 | locus YBL061C, strain skt5, active compounds read low 1 | locus YBR009C, strain hhf1, active compounds read low 0.997 | locus YBR021W, strain FUR4, active compounds read low 0.985 | locus YBR023C, strain chs3, active compounds read low 1.01 | locus YBR171W, strain sec66, active compounds read low 0.988 | [2] 0.992 | locus YBR231C, strain swc5, active compounds read low 1.02 | locus YBR279W, strain paf1, active compounds read low 1 | locus YCL011C, strain gbp2, active compounds read low 0.991 | locus YCL016C, strain dcc1, active compounds read low 0.991 | locus YCL029C, strain bik1, active compounds read low 0.974 | locus YCL069W, strain vba3, active compounds read low 1.01 | locus YCR088W, strain abp1, active compounds read low 0.991 | locus YDL005C, strain med2, active compounds read low 1.01 | locus YDL035C, strain GPR1, active compounds read low 1.02 | locus YDL040C, strain nat1, active compounds read low 1 | locus YDL074C, strain BRE1, active compounds read low 1.01 | [3] 0.988 | [4] 1.03 | locus YDL185W, strain tfp1, active compounds read low 0.971 | locus YDL192W, strain arf1, active compounds read low 0.994 | locus YDR001C, strain nth1, active compounds read low 0.989 | locus YDR069C, strain doa4, active compounds read low 1.03 | locus YDR101C, strain arx1, active compounds read low 0.971 | locus YDR137W, strain rgp1, active compounds read low 0.998 | [5] 1.01 | locus YDR159W, strain sac3, active compounds read low 1.02 | locus YDR162C, strain NBP2, active compounds read low 1.02 | locus YDR195W, strain ref2 0.979 | locus YDR297W, strain sur2, active compounds read low 1.02 | locus YDR318W, strain mcm21, active compounds read low 1.02 | locus YDR334W, strain swr1, active compounds read low 0.989 | locus YDR335W, strain msn5, active compounds read low 1 | locus YDR388W, active compounds read low 0.992 | locus YDR392W, strain spt3, active compounds read low 1.03 | locus YDR502C, strain sam2, active compounds read low 1 | locus YEL003W, strain gim4, active compounds read low 0.992 | locus YEL037C, strain rad23, active compounds read low 0.994 | locus YEL061C, strain CIN8 (second series), active compounds read low 0.992 | [6] 1 | locus YER015W, strain faa2, active compounds read low 1.01 | locus YER016W, strain bim1, active compounds read low 0.994 | locus YER110C, active compounds read low 0.986 | locus YER111C, strain swi4, active compounds read low 1.01 | locus YER155C, strain BEM2 (second series), active compounds read low 1.04 | locus YER155C, strain BEM2, active compounds read low 0.982 | locus YER167W, strain BCK2, active compounds read low 0.99 | locus YFR010W, strain ubp6, active compounds read low 0.982 | locus YGL078C, strain dbp3, active compounds read low 0.981 | locus YGL086W, strain mad1, active compounds read low 0.969 | locus YGL167C, strain pmr1, active compounds read low 0.983 | locus YGL173C, strain kem1, active compounds read low 1.02 | locus YGL227W, strain vid30, active compounds read low 1.01 | locus YGL240W, strain doc1, active compounds read low 1.03 | locus YGL248W, strain PDE1, active compounds read low 0.997 | locus YGL253W, strain hxk2, active compounds read low 0.997 | locus YGR135W, strain pre9, active compounds read low 1.03 | locus YGR252W, strain gcn5, active compounds read low 1.09 | locus YHR013C, strain ard1, active compounds read low 0.998 | locus YHR027C, strain rpn1, active compounds read low 0.989 | [7] 0.992 and 0.959 | locus YHR079C, strain IRE1 (second series), active compounds read low 0.992 | locus YHR079C, strain IRE1, active compounds read low 0.969 | locus YHR094C, strain hxt1, active compounds read low 0.986 | locus YHR129C, strain ARP1, active compounds read low 1 | locus YHR142W, strain chs7, active compounds read low 0.987 | locus YHR200W, strain rpn10, active compounds read low 0.993 | locus YIL066C, strain RNR3, active compounds read low 0.988 | locus YIL073C, strain SPO22, active compounds read low 0.993 | locus YIL125W, strain kgd1, active compounds read low 0.984 | locus YIR030C, strain dcg1, active compounds read low 0.99 | locus YJL092W, strain hpr5, active compounds read low 0.987 | locus YJL095W, strain BCK1 (second series), active compounds read low 1 | locus YJL095W, strain BCK1, active compounds read low 1.01 and 0.959 | locus YJL115W, strain asf1, active compounds read low 0.969 | locus YJL129C, strain trk1, active compounds read low 1 | locus YJL134W, strain LCB3, active compounds read low 0.994 | locus YJL154C, strain vps35, active compounds read low 0.989 | locus YJL164C, strain tpk1, active compounds read low 0.996 | locus YJL166W, strain qcr8, active compounds read low 1.03 | locus YJL168C, strain set2, active compounds read low 0.992 | locus YJL187C, strain SWE1 (second series), active compounds read low 0.992 | [8] 1.01 | [9] 1.01 | locus YJR066W, strain TOR1, active compounds read low 0.921 | [10] 0.998 | locus YKL009W, strain mrt4, active compounds read low 0.961 | locus YKL068W, active compounds read low 0.989 | locus YKL085W, strain MDH1 (second series), active compounds read low 0.984 | locus YKL085W, strain MDH1, active compounds read low 0.984 | locus YKL160W, strain elf1, active compounds read low 0.994 | locus YKL190W, strain CNB1, active compounds read low 1.01 | locus YKR001C, strain vps1, active compounds read low 0.983 | locus YKR026C, strain gcn3, active compounds read low 0.993 | locus YKR091W, strain srl3, active compounds read low 0.983 | locus YLL001W, strain dnm1, active compounds read low 0.995 | locus YLL026W, active compounds read low 1.01 | locus YLL041C, strain sdh2, active compounds read low 0.985 | locus YLR027C, strain aat2, active compounds read low 1.01 | [11] 1.02 | locus YLR058C, strain SHM2, active compounds read low 1 | locus YLR102C, strain apc9, active compounds read low 0.991 | locus YLR113W, strain HOG1, active compounds read low 0.951 | locus YLR221C, strain rsa3, active compounds read low 1.03 | locus YLR258W, strain gsy2, active compounds read low 1.02 | locus YLR262C, strain YPT6 (second series), active compounds read low 0.995 | [12] 1.04 | locus YLR268W, strain sec22, active compounds read low 0.965 | locus YLR320W, strain mms22, active compounds read low 1.05 | locus YLR330W, strain CHS5, active compounds read low 0.99 | locus YLR342W, strain FKS1 (second series), active compounds read low 1 | locus YLR342W, strain FKS1, active compounds read low 1.01 | locus YLR357W, strain rsc2, active compounds read low 0.973 | locus YLR370C, strain arc18, active compounds read low 1.01 | locus YLR371W, strain rom2, active compounds read low 0.974 | locus YLR384C, strain iki3, active compounds read low 1 | locus YLR418C, strain cdc73, active compounds read low 1.01 | locus YML016C, strain PPZ1, active compounds read low 0.985 | locus YML032C, strain rad52, active compounds read low 1.02 | locus YML120C, strain ndi1, active compounds read low 0.994 | locus YML124C, strain tub3, active compounds read low 0.994 | locus YMR058W, strain fet3, active compounds read low 0.987 | locus YMR078C, strain ctf18, active compounds read low 0.991 | locus YMR125W, strain sto1, active compounds read low 0.955 | locus YMR129W, active compounds read low 0.996 | locus YMR205C, strain PFK2, active compounds read low 1.01 | locus YMR223W, strain ubp8, active compounds read low 0.999 | locus YMR231W, strain pep5, active compounds read low 1.01 | [13] 1.01 | locus YMR307W, strain GAS1, active compounds read low 1.01 | locus YNL067W, strain RPL9B, active compounds read low 1.01 | locus YNL071W, strain lat1, active compounds read low 1 | locus YNL183C, strain NPR1, active compounds read low 0.898 | locus YNL209W, strain ssb2, active compounds read low 0.995 | locus YNL233W, strain BNI4, active compounds read low 0.997 | locus YNL248C, strain rpa49, active compounds read low 0.99 | locus YNL250W, strain rad50, active compounds read low 0.991 | locus YNL271C, strain bni1, active compounds read low 0.976 | locus YNL298W, strain CLA4, active compounds read low 0.988 | locus YNL307C, strain MCK1, active compounds read low 0.977 | locus YNL322C, strain KRE1 (second series), active compounds read low 0.99 | [14] 0.997 | locus YNR049C, strain mso1, active compounds read low 0.984 | locus YNR052C, strain pop2, active compounds read low 0.988 | locus YOL012C, strain htz1 0.84 | locus YOL147C, strain pex11, active compounds read low 0.993 | locus YOR001W, strain rrp6, active compounds read low 1.01 | locus YOR061W, strain CKA2, active compounds read low 0.991 | locus YOR069W, strain VPS5, active compounds read low 0.992 | locus YOR070C, strain gyp1, active compounds read low 1.01 | locus YOR080W, strain dia2, active compounds read low 0.997 | locus YOR083W, strain WHI5, active compounds read low 0.999 | locus YOR106W, strain vam3, active compounds read low 0.999 | locus YOR136W, strain idh2, active compounds read low 0.971 | locus YOR144C, strain elg1, active compounds read low 0.989 | locus YOR184W, strain ser1, active compounds read low 0.992 | locus YOR231W, strain MKK1, active compounds read low 0.965 | locus YOR265W, strain rbl2, active compounds read low 1.01 | locus YOR270C, strain vph1, active compounds read low 1.02 | locus YOR290C, strain snf2, active compounds read low 0.974 | locus YOR316C, strain cot1, active compounds read low 0.986 | locus YPL051W, strain arl3, active compounds read low 0.999 | [15] 1.01 | locus YPL078C, strain atp4, active compounds read low 0.994 | locus YPL106C, strain sse1, active compounds read low 1.01 | locus YPL240C, strain hsp82, active compounds read low 0.99 | [16] 1.01 | locus YPL256C, strain CLN2, active compounds read low 0.948 | locus YPR119W, strain clb2, active compounds read low 0.99 | locus YPR141C, strain kar3, active compounds read low 0.984 | locus YPR163C, strain tif3, active compounds read low 0.992 | locus YPR167C, strain met16, active compounds read low 0.996 | strain wtn01, active compounds read low 0.93
